Assay results published in PubChem BioAssay (NCI).
Compounds without any hit were thinned out: in the full panel of roughly 79,000, 15% have a hit. Values without a mark were called inactive. Calls of active or inactive are those of the source. Rule as the data show it: active = growth inhibition above about 70%; inactive = the rest.

Tests used:
[1] = NCI Yeast Anticancer Drug Screen. Data for the rad50 strain (AID 155);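 also: 0% = growth of vehicle-only cultures of the same strain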; settings: S. cerevisiae rad50 strain growth inhibition, active compounds read high
Procedure, shortened: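 DNA repair mutant yeast, compound exposure, growth read-out; inhibition is taken relative to vehicle.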

[2] = NCI Yeast Anticancer Drug Screen. Data for the mec2-1 strain (AID 157); settings: S. cerevisiae mec2-1 strain, active compounds read high
Procedure, shortened: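 Cells of the genetically defined mec2-1 yeast strain are incubated with test compound. Inhibition of growth is calculated against vehicle-treated controls.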

[3] = NCI Yeast Anticancer Drug Screen. Data for the sgs1 mgt1 strain (AID 161);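 also: 0% = growth of cultures given vehicle only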; settings: S. cerevisiae sgs1 mgt1 strain, active compounds read high
Procedure, shortened: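 Genetically altered yeast, compound exposure, growth inhibition relative to vehicle.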

[4] = NCI Yeast Anticancer Drug Screen. Data for the cln2 rad14 strain (AID 165);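 also: 0% = growth equal to vehicle treated cultures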; settings: S. cerevisiae cln2 rad14 strain, active compounds read high
Procedure, shortened: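 The screen exposed genetically defined yeast (cln2 rad14) to test compounds and scored growth inhibition relative to vehicle-treated controls.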

[5] = NCI Yeast Anticancer Drug Screen. Data for the bub3 strain (AID 167); settings: S. cerevisiae bub3 mutant strain, active compounds read high
Procedure, shortened: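 In this screen, a yeast mutant lacking normal mitotic checkpoint function is challenged with compound. Relative growth versus vehicle gives the inhibition value.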

[6] = NCI Yeast Anticancer Drug Screen. Data for the mlh1 rad18 strain (AID 175); settings: S. cerevisiae mlh1 rad18 strain growth inhibition, active compounds read high
Procedure, shortened: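 Compound-treated yeast growth, normalised to vehicle controls. Strain bears defined DNA repair mutations.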

[7] = at 5.0 µM (retest, dose inferred, filed as 0.5)
[8] = at 50.0 µM (retest, dose inferred, filed as 5.0)

SMILES	growth inhibition [1, 7] [%]	growth inhibition [1, 8]	growth inhibition ([1]; at 50.0 µM)	growth inhibition [2, 7] [%]	growth inhibition [2, 8]	growth inhibition ([2]; at 50.0 µM)	growth inhibition [3, 7]	growth inhibition [3, 8]	growth inhibition ([3]; at 50.0 µM)	growth inhibition [4, 7] [%]	growth inhibition [4, 8]	growth inhibition ([4]; at 50.0 µM)	growth inhibition [5, 7] [%]	growth inhibition [5, 8]	growth inhibition ([5]; at 50.0 µM)	growth inhibition [6, 7]	growth inhibition [6, 8]	growth inhibition ([6]; at 50.0 µM)
CC(=O)Oc1ccc(C23CC4CC(CC(C4)C2)C3)cc1	-2	98% (active)	98.8% (active)	-2	99% (active)	98.5% (active)	16%	99% (active)	98.6% (active)	-36	99% (active)	96.6% (active)	25	108% (active)	98.8% (active)	10%	99% (active)	98.3% (active)
Clc1nc2ccccc2nc1N1CCCCCC1	0	90% (active)	-17.5%	2	96% (active)	-7.05%	1%	72% (active)	25.6%	-5	74% (active)	-21.4%	9	93% (active)	76% (active)	2%	85% (active)	5.2%
CN(NC(=O)/C(=C\c1ccco1)NC(=O)c1ccccc1)c1cn[nH]c(=O)c1Cl	9	36%	86.2% (active)	-9	13%	83.4% (active)	-2%	6%	87.8% (active)	7	13%	62.7%	-10	27%	90.6% (active)	-6%	47%	93.5% (active)
CCOC(=O)CSc1c(C(=O)OCC)c(=O)n(-c2ccccc2)c(=S)n1-c1ccccc1	60	90% (active)	85.2% (active)	44	89% (active)	87.2% (active)	75% (active)	94% (active)	87.8% (active)	54	91% (active)	80.8% (active)	31	90% (active)	85.8% (active)	74% (active)	89% (active)	81.8% (active)
N#CCc1nc2c(s1)C(=O)c1ccccc1C2=O	52	99% (active)	71.4% (active)	48	100% (active)	82.5% (active)	47%	100% (active)	41.8%	30	98% (active)	35.2%	55	99% (active)	87.2% (active)	67%	99% (active)	68.7%
CC(C)c1ccc(CN(CCO)Cc2ccc(C(C)C)cc2)cc1	7	84% (active)	97.2% (active)	3	88% (active)	75.6% (active)	6%	95% (active)	97.1% (active)	7	87% (active)	77.3% (active)	7	97% (active)	98.6% (active)	8%	91% (active)	81.8% (active)
CCCCN(CCCC)CC(O)c1cc(-c2ccc(Cl)cc2)nc2c(C)cccc12 (configuration not stated)	0	94% (active)	98% (active)	2	95% (active)	97.3% (active)	19%	96% (active)	98.4% (active)	-4	91% (active)	95.8% (active)	-7	94% (active)	89.8% (active)	7%	95% (active)	95.9% (active)
CN(/N=C\c1cccc([N+](=O)[O-])c1)C(c1cccc([N+](=O)[O-])c1)N(C)/N=C/c1cccc([N+](=O)[O-])c1 (configuration not stated)	-1	34%	43%	-1	45%	48.4%	2%	74% (active)	68.5%	0	17%	8.75%	-7	16%	16.5%	0%	40%	40.6%
N#CC(C(=O)CCCC(=O)Nc1ccc(Cl)cc1)c1ccccc1Cl (configuration not stated)	2	0%	96.8% (active)	-1	6%	98% (active)	9%	4%	99% (active)	-2	1%	93.9% (active)	1	30%	99% (active)	-2%	4%	96.7% (active)
